Measurements reported in PubChem BioAssay (NCATS).
Records with an inconclusive call do not appear. Activity calls are given as the source filed them. Calls come from the whole dose curve; as a rule, active = well fitted curve in the direction sought with a large enough effect; inconclusive = small, poorly fitted or top-dose-only effect, or another doubt; inactive = no such curve, though single readings can be large; an effect the other way counts as inactive or inconclusive.

Key:
[1] = qHTS Assay for Identifying Gametocytocidal Compounds (AID 743244);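 note: actives lower the fluorescent signal which means gametocytes are killed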; conditions: P. falciparum 3D7 stage III-V gametocytes, alamarBlue, 72 h; max response: active compounds read low
In short: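 3D7 gametocytes, stages III–V, 20,000/well; cpd 72 h, 37 °C/5% CO2; + alamarBlue 24 h; fluor. Ex 525/Em 598.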

[2] = qHTS assay to identify small molecule inhibitors of chordoma cells - UCH-1 (AID 1259355); note: nearly all actives have a fitted effect of over 55% in size
In short: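 Luminescent ATP read-out (CellTiter-Glo, 30min at room temperature) measured viability of UCH-1 cells exposed for 48hr to test drugs at 15 concentrations, co-dosed with a five-agent combination of auranofin, camptothecin, doxorubicin, rubitecan and topotecan.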

[3] = qHTS assay to identify small molecule inhibitors of chordoma cells - UCH-2 (AID 1259356); note: series mostly up to about 46 µM
[4] = P-glycoprotein substrates identified in KB-8-5-11 adenocarcinoma cell line, qHTS therapeutic library screen (AID 1346987); conditions: outcome: dose series up to 44.5 µM unless noted; note: series mostly up to about 44 µM; nearly all actives have a fitted effect of over 65% in size
In short: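 KB-8-5-11, a colchicine-selected P-gp-overexpressing KB-3-1 subline, was grown without colchicine for the assay. Cells were seeded at 500 cells/well, dosed in concentration-response and incubated 72 h at 37 degree C, 5% CO2. Viability was read by CellTiter-Glo luminescence.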
% is set by controls: 0 for no effect and ±100 for the full control effect.

CC(C)(Oc1ccc(C2CCCc3ccccc32)cc1)C(=O)O (configuration not stated)
inactive: max response [1] -6.04% | Potency [2] | Potency [3] | Potency [4]

O=C(O)CN(CC(=O)O)CC1=CC2C(=CC1=O)Oc1cc(O)c(CN(CC(=O)O)CC(=O)O)cc1C21OC(=O)c2ccccc21 (configuration not stated)
inactive: max response [1] 5.31% | Potency [2] | Potency [3] | Potency [4]

C[C@@H]1C[C@H]2[C@@H]3CCC4=CC(=O)C=C[C@]4(C)[C@@]3(F)[C@@H](O)C[C@]2(C)[C@@]1(O)C(=O)COC(=O)c1cccc(S(=O)(=O)O)c1
inactive: max response [1] 12.5% | Potency [2] | Potency [3] | Potency [4]
